Laboratory results reported in ChEMBL document CHEMBL1961873, “Compounds: GSK PKIS; Assays: Nanosyn kinase panel” (2012).

Legend:
[1] = molecular target: Protein kinase C gamma type (Homo sapiens) (UniProt P05129); settings: at 1 µM;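 also: each value is an averaged percent inhibition of the enzyme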
[2] = molecular target: T1, Protein kinase C iota type (Homo sapiens) (UniProt P41743); settings: at 0.1 µM
T1 sequence (whole entry): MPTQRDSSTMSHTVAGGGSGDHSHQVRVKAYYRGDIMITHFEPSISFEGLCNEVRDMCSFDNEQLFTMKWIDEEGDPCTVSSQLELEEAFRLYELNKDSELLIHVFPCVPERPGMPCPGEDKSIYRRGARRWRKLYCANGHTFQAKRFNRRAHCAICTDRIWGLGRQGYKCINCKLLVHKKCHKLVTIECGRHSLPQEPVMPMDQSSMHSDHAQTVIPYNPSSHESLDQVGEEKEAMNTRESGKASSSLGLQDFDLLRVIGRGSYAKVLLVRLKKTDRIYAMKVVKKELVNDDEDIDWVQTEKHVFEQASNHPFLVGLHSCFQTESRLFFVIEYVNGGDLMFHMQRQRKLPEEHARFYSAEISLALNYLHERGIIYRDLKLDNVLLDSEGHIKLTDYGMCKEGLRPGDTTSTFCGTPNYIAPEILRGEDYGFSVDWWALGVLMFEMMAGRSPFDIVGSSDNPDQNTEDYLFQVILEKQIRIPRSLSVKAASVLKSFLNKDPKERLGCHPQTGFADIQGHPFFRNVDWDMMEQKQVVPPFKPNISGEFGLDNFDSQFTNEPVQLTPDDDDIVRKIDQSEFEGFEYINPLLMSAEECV

[3] = molecular target: T1, Protein kinase C iota type (Homo sapiens); settings: at 1 µM
[4] = molecular target: Protein kinase C theta type (Homo sapiens) (UniProt Q04759); settings: at 0.1 µM
[5] = molecular target: Protein kinase C theta type (Homo sapiens) (UniProt Q04759); settings: at 1 µM
[6] = molecular target: Protein kinase C beta type (Homo sapiens) (UniProt P05771); settings: at 0.1 µM
[7] = molecular target: Protein kinase C beta type (Homo sapiens) (UniProt P05771); settings: at 1 µM
[8] = molecular target: T2, Serine/threonine-protein kinase D1 (Homo sapiens) (UniProt Q15139); settings: at 0.1 µM
T2 sequence (whole entry): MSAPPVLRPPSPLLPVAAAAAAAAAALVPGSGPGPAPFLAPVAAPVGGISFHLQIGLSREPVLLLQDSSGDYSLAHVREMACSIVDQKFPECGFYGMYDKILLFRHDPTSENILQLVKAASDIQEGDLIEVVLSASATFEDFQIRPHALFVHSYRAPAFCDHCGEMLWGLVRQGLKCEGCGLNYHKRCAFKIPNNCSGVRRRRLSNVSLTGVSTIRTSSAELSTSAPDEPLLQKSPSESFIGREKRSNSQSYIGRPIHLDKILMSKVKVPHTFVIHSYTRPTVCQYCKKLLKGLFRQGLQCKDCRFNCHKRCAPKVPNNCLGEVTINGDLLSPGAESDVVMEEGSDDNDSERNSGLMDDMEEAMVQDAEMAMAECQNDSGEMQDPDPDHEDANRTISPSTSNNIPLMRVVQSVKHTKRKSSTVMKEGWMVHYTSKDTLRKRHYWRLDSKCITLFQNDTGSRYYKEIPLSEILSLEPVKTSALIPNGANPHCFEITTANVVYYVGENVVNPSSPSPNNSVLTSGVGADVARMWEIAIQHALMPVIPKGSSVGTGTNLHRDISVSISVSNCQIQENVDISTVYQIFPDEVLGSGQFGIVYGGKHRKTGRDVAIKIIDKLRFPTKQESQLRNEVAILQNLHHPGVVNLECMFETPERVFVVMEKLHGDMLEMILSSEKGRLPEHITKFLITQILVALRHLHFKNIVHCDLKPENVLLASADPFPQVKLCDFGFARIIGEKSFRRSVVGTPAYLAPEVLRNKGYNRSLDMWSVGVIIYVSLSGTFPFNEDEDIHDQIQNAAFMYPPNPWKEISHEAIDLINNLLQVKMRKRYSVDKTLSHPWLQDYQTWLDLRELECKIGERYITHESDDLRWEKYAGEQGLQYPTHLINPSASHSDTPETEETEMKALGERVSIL

[9] = molecular target: T2, Serine/threonine-protein kinase D1 (Homo sapiens); settings: at 1 µM
[10] = molecular target: T3, Serine/threonine-protein kinase D2 (Homo sapiens) (UniProt Q9BZL6); settings: at 0.1 µM
T3 sequence (whole entry): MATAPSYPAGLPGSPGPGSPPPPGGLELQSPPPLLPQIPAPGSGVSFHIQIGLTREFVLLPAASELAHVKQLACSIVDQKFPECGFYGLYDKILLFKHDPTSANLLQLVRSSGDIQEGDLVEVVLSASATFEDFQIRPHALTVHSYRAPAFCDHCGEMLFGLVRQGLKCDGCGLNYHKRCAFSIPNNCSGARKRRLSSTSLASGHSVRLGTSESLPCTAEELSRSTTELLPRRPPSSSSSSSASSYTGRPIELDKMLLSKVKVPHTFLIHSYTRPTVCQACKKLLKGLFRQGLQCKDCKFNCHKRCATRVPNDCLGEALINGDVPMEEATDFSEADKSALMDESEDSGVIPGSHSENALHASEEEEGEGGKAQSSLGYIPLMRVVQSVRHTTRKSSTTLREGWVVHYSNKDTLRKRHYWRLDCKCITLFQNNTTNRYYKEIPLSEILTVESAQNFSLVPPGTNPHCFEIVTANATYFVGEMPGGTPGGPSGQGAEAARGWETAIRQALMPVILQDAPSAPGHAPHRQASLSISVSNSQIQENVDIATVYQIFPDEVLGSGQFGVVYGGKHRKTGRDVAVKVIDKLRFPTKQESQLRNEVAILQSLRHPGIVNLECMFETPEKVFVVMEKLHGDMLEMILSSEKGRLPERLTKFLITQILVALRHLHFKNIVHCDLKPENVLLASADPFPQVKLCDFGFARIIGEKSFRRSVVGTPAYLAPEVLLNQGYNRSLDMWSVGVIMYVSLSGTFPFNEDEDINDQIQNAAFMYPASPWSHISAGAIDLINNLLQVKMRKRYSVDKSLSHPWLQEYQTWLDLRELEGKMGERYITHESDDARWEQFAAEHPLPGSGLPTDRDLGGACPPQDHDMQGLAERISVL

[11] = molecular target: T3, Serine/threonine-protein kinase D2 (Homo sapiens); settings: at 1 µM
[12] = molecular target: T4, Serine/threonine-protein kinase D3 (Homo sapiens) (UniProt O94806); settings: at 0.1 µM
T4 sequence (whole entry): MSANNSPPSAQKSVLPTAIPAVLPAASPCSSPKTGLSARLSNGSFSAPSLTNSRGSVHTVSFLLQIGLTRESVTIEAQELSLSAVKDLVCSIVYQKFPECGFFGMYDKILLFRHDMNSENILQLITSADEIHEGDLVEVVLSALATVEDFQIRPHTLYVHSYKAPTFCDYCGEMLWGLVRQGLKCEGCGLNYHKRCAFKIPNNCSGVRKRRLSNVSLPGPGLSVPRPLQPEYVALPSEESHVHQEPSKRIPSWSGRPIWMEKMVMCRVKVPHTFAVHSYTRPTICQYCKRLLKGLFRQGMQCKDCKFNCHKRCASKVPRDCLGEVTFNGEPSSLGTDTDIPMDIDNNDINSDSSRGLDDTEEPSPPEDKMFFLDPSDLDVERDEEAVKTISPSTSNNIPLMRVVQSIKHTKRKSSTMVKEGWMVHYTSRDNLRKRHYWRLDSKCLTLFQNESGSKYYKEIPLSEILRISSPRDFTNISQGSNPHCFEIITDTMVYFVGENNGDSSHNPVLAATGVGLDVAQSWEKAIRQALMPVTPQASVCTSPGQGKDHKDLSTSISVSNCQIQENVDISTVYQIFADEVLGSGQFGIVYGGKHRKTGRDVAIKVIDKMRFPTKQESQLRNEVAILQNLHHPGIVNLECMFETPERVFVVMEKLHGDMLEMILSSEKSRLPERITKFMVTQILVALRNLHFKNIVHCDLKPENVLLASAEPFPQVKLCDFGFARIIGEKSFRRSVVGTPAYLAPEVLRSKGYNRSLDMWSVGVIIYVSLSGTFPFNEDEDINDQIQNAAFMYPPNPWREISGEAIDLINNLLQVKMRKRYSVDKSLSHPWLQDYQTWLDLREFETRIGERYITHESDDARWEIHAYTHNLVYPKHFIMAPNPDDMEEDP

[13] = molecular target: T4, Serine/threonine-protein kinase D3 (Homo sapiens); settings: at 1 µM
[14] = molecular target: T5, cGMP-dependent protein kinase 1 (Homo sapiens) (UniProt Q13976); settings: at 0.1 µM
T5 sequence (whole entry): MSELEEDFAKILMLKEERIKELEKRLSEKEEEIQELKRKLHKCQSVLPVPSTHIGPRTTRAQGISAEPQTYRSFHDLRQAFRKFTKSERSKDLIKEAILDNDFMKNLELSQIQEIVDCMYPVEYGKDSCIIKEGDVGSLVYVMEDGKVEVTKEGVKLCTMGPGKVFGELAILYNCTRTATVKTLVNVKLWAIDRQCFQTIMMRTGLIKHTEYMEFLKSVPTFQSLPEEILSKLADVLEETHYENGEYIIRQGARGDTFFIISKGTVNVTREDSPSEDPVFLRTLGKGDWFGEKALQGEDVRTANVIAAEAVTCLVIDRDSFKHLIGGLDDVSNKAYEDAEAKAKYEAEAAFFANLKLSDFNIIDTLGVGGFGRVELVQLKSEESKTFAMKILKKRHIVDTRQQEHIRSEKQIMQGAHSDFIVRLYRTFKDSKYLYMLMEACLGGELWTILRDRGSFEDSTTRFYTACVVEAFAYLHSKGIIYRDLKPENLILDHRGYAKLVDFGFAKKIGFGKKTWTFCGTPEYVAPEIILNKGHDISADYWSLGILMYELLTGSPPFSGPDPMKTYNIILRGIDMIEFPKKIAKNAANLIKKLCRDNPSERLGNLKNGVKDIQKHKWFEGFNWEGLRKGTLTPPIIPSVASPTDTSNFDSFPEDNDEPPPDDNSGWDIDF

[15] = molecular target: T5, cGMP-dependent protein kinase 1 (Homo sapiens); settings: at 1 µM
[16] = molecular target: T6, cGMP-dependent protein kinase 2 (Homo sapiens) (UniProt Q13237); settings: at 0.1 µM
T6 sequence (whole entry): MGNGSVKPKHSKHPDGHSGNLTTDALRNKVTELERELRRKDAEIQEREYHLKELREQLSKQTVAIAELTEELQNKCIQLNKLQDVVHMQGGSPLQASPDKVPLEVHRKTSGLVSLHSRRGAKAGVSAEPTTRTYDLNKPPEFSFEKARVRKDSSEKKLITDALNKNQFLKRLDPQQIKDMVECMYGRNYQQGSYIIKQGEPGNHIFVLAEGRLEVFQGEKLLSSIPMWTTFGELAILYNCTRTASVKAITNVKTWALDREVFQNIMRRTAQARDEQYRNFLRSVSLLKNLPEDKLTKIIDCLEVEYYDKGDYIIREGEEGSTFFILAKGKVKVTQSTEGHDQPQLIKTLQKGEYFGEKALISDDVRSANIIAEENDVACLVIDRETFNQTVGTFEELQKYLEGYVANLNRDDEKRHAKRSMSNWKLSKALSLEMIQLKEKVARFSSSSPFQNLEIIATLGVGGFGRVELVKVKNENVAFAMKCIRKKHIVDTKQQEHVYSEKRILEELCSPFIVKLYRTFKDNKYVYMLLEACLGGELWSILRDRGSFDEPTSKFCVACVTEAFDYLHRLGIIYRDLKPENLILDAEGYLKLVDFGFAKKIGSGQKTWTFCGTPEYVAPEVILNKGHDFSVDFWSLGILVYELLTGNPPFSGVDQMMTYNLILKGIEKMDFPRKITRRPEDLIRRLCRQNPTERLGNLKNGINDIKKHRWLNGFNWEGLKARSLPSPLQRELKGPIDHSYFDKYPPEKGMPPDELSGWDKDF

[17] = molecular target: T6, cGMP-dependent protein kinase 2 (Homo sapiens); settings: at 1 µM
[18] = molecular target: T7, cAMP-dependent protein kinase catalytic subunit PRKX (Homo sapiens) (UniProt P51817); settings: at 0.1 µM
T7 sequence (whole entry): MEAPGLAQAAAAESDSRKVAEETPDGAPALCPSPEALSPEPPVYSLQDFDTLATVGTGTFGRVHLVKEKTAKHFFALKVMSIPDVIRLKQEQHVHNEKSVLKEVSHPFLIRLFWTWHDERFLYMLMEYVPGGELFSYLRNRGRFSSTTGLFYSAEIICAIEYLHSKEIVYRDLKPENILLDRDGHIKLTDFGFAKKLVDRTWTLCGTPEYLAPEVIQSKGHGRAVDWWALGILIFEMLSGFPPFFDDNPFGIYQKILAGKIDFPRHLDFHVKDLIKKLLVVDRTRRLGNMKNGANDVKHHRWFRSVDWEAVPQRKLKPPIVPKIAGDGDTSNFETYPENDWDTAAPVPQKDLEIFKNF

[19] = molecular target: T7, cAMP-dependent protein kinase catalytic subunit PRKX (Homo sapiens); settings: at 1 µM
[20] = molecular target: Rho-associated protein kinase 1 (Homo sapiens) (UniProt Q13464); settings: at 0.1 µM;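 also: values are mean percent inhibition of ROCK1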
Rho-associated protein kinase 1 (Homo sapiens), sequence (Q13464 2-1354 limits assumed): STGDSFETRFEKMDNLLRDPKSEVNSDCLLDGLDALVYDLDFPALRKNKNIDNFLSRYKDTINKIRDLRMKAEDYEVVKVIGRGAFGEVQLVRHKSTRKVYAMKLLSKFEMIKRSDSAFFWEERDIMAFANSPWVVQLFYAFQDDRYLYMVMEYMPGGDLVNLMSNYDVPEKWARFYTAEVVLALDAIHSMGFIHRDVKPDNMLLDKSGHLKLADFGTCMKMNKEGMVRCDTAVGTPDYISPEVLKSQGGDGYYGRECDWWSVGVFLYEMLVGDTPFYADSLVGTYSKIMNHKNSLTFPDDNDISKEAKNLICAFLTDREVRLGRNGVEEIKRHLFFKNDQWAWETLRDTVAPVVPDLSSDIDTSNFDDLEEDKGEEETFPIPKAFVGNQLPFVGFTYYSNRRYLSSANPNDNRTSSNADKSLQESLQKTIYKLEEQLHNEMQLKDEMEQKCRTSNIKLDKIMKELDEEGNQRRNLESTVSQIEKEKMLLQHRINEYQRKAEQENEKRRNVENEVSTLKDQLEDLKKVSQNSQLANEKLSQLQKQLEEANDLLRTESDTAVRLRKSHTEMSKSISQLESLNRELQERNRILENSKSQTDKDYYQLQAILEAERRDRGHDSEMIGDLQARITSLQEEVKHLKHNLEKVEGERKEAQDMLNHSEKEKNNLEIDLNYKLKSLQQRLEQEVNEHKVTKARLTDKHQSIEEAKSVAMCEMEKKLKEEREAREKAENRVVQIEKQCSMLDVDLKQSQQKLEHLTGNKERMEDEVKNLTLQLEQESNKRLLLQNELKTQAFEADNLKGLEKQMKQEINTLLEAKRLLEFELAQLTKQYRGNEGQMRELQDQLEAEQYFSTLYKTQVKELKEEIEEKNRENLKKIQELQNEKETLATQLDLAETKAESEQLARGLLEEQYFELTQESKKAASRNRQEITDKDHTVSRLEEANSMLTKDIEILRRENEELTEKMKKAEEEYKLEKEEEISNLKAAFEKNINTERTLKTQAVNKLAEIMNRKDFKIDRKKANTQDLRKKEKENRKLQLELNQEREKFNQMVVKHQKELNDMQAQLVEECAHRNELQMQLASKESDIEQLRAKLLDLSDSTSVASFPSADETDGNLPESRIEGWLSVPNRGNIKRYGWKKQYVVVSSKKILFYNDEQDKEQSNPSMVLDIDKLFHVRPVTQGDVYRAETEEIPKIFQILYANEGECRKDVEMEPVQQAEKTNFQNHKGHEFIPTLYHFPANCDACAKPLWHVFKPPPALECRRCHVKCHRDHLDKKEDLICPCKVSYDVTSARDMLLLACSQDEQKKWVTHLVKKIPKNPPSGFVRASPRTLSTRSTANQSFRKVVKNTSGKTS

Protein kinase C theta type (Homo sapiens), sequence (Q04759 whole entry, looked up): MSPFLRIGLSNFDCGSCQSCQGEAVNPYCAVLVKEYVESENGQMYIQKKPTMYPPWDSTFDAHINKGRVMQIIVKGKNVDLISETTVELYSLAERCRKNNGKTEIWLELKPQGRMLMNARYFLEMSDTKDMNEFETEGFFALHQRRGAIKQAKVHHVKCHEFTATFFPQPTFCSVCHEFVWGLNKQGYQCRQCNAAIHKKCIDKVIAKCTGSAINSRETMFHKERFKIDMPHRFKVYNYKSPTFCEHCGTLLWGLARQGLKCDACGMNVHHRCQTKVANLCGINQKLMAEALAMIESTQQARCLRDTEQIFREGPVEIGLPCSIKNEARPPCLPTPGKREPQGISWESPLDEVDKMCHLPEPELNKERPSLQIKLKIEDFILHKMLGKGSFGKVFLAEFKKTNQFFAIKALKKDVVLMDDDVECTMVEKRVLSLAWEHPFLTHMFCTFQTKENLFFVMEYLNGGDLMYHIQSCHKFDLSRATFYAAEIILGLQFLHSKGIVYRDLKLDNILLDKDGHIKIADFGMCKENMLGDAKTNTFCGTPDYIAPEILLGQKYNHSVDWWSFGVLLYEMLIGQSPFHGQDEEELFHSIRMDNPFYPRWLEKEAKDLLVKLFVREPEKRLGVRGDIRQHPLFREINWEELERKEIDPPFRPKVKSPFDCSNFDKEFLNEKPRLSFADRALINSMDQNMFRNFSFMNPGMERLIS
Protein kinase C beta type (Homo sapiens), sequence (P05771 2-671 limits assumed): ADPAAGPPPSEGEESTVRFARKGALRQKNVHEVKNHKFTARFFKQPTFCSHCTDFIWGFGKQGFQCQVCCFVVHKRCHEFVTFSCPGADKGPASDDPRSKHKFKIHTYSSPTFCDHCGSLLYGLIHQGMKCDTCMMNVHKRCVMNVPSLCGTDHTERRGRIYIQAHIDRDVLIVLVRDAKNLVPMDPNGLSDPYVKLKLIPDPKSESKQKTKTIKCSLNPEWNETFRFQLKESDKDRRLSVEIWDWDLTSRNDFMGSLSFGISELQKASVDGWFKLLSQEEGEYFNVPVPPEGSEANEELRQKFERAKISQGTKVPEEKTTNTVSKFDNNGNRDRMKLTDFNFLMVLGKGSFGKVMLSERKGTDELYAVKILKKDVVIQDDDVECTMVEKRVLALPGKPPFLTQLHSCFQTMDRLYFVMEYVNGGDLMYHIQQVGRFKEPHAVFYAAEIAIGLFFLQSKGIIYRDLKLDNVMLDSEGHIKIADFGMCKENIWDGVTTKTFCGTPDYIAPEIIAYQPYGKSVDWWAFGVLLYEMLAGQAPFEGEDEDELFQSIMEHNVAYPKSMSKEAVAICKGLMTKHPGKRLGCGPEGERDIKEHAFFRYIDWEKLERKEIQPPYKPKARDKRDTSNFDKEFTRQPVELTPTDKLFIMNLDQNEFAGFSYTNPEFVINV

SMILES	inhibition [1] [%]	inhibition [2] [%]	inhibition [3] [%]	inhibition [4] [%]	inhibition [5] [%]	inhibition [6] [%]	inhibition [7] [%]	inhibition [8] [%]	inhibition [9] [%]	inhibition [10] [%]	inhibition [11] [%]	inhibition [12] [%]	inhibition [13] [%]	inhibition [14] [%]	inhibition [15] [%]	inhibition [16] [%]	inhibition [17] [%]	inhibition [18] [%]	inhibition [19] [%]	inhibition [20] [%]
CC1=C(C(=O)Nc2ccc3[nH]ncc3c2)C(c2ccc(Cl)c(Cl)c2)CC(=O)N1 (stereo not given)	-2.08	0.23	-0.03	0.6	5.07	0.17	0.61	0.89	4.46	1.41	5.98	1.11	9.26	10.1	50	5.19	34.7	14.8	59.2	68.6
CCn1c(-c2nonc2N)nc2c(N3CCCC3)nccc21	2.66	0.51	-0.25	-0.32	0.44	-1.87	2.46	-0.28	-0.14	-1.19	-0.31	-0.29	0.75	0.96	3.63	1.09	9.26	0.17	0.74	3.22
COc1cc2c(cc1Nc1nc(N3CCc4ccccc43)c3cc[nH]c3n1)N(C(=O)CN(C)C)CC2	5.19	1.44	3.35	1.03	-0.74	1.14	1.29	1.69	3.76	1.71	3.6	1.51	4.37	2.84	2.75	2.18	2.75	0.6	-1.42	0.33
